These results are taken from ChEMBL document CHEMBL1157539, “Thousands of chemical starting points for antimalarial lead identification” (Nature, 2010).

The first assay has as its system Plasmodium falciparum. The experiment in a line: GSK_TCMDC: Inhibition of Plasmodium falciparum 3D7 in whole red blood cells, using parasite LDH activity as an index of growth. Test compounds present at 2uM. It is filed as functional.
For orientation: Inhibition means the drop in the measured response relative to a control, in per cent. In the case of `O=C(Nc1cccc(CN2CCCN(Cc3ccccc3)CC2)c1)c1ccc(-c2ccccc2)cc1.O=C(O)C(F)(F)F`, the Inhibition is given as 85%.
As for `CCN(CC)CCN(Cc1ccc(-c2ccc(C(F)(F)F)cc2)cc1)C(=O)Cn1c(CCc2cc(F)c(F)c(F)c2)nc(=O)c2ccccc21.O=C(O)C(O)C(O)C(=O)O`, the Inhibition is 100%.
In turn, `Cc1c(CNCCN2CCCCC2)c(C(=O)O)c(C)n1Cc1ccc(Cl)cc1` gave an Inhibition of 97%.
`CN(CCCNC(=S)NC12CC3CC(CC(C3)C1)C2)CCCNc1ccnc2cc(Cl)ccc12` gave an Inhibition of 100%.
On the same count and under the same terms, under `FC(F)(F)c1ccc2[nH]c(-c3ccc(-c4ccc(CNCc5cnn(-c6ccccc6)n5)cc4)s3)nc2c1.O=C(O)C(F)(F)F` stands 100%; under `Cc1cccc2nc(-c3ccc(-c4cccc(NC(=O)Nc5ccsc5)c4)s3)[nH]c12`, 100%; under `CC1(C)N=C(N)N=C(N)N1OCCCOc1cc(Cl)c(Cl)cc1Cl.Cl`, 95%.
`CC(C)(CNC(=O)[C@@H]1CCCCN1)c1nc(-c2ccc(Cl)c(O)c2)c(-c2ccncc2)[nH]1.Cl` returned an Inhibition of 97%.
The compound `COc1ccc2nccc([C@@H](O)CN3CCC(NCc4ccc5c(c4)OCCO5)CC3)c2c1.O=C(O)C(=O)O` gave an Inhibition of 100%.
`O=C(Nc1cccc(-c2nn3ccccc3c2-c2ccnc(Nc3ccccc3)n2)c1)c1cc(F)ccc1F`: the Inhibition is listed as 98%.
In the case of `CN(C)c1ccc(-c2nnc(Sc3ccc(C#N)c([N+](=O)[O-])c3)n2Cc2ccco2)cc1`, the Inhibition worked out at 95%.
`COc1ccc(-n2c(=O)c3c(n4c(SC(C)C)nnc24)-c2ccccc2CC32CCCCC2)cc1` had an Inhibition of 99%.
Compound `CC(C)(C)c1ccc(S(=O)(=O)Nc2ccccc2N2CCOCC2)cc1` came in with an Inhibition of 90%.
`O=C(NC1CCN(Cc2ccc(F)cc2)CC1)c1ccc(-c2cccc(C(F)(F)F)c2)s1.O=C(O)C(F)(F)F`: the Inhibition is recorded as 83%.
Same read-out and setting: under `Cc1c(-c2cccc(C(C)(C)NC3CCN(Cc4ccccc4)CC3)c2)cnc(N)c1C.Cl` stands 100%.
The compound `COc1ccccc1OCCN(CC(O)COc1cccc2[nH]c3ccccc3c12)CC(O)COc1cccc2[nH]c3ccccc3c12` (stereo unspecified) yielded an Inhibition of 97%.
Same read-out and setting: under `O=C(/C=C/c1ccc(Cl)c(Cl)c1)NCCCCCN1CCC(NC(=S)Nc2ccc(Cl)cc2)CC1` stands 99%; under `CN1CCN(c2cc(NC(=O)Nc3cccc(Cl)c3Cl)ccc2Cl)CC1.Cl`, 100%; under `O=C(Nc1ccccc1N1CCOCC1)c1ncoc1-c1ccccc1C(F)(F)F`, 89%.
The same measure, in the same setting: to `O=C(Cn1cnc2c(nnn2Cc2ccccc2F)c1=O)Nc1ccc2c(c1)OCCO2` belongs 86%.
In turn, `CN1CCN(CCCNCc2ccc(Nc3nccc(Nc4ccc(Oc5ccccc5)cc4)n3)cc2)CC1` registered an Inhibition of 100%.
For `COc1ccc(S(=O)(=O)Nc2ccc(C(=O)NCc3ccccc3C(F)(F)F)cc2)cc1N1CCN(CC2CC2)CC1.O=C(O)C(F)(F)F`, the Inhibition was 92%.
Compound `O=C(O)C(F)(F)F.O=S(=O)(NC1CCCCN(Cc2ccccc2O)C1)c1ccc(C(F)(F)F)cc1` (stereo unspecified) displayed an Inhibition of 84%.
As to `Cl.NC(=O)c1cccc(Nc2nccc(Nc3ccc(Oc4c(Cl)cccc4Cl)c(Cl)c3)n2)c1`, the Inhibition worked out at 93%.
In turn, `Cc1cc(NCCCCCCN)nc(Nc2ccc(Cl)cc2)n1` displayed an Inhibition of 100%.
In turn, `O=S(=O)(Nc1ccc(CCN2CCC(N3CCCCC3)CC2)cc1)c1ccc2ccccc2c1` had an Inhibition of 100%.

The next assay deals with Plasmodium falciparum. The experiment in a line: GSK_TCMDC: Inhibition of Plasmodium falciparum Dd2 in whole red blood cells, using parasite LDH activity as an index of growth. Test compounds present at 2uM. It is filed as functional.
Take `COc1ccc(CNC(=O)NC2CCN(c3ccnc(Nc4ccc(OC)cc4)n3)C2)cc1` (stereo unspecified): the Inhibition was 80%.
`COc1cc(OC)c2c(C)cc(NCCCN3CCOCC3)nc2c1` yielded an Inhibition of 3%.
With `CCCCCCN1CCN(Cc2cccc(NC(=O)c3cc4ccccc4s3)c2)CC1.O=C(O)C(F)(F)F`, the Inhibition worked out at 68%.
The same measure, in the same setting: under `CC[C@H]1CN(Cc2cccc(O)c2)CC[C@H]1CCCc1ccnc2ccc(O)cc12` stands 98%; under `Nc1c2c(nc3ccc(NC(=O)c4ccccc4)cc13)CCCC2`, 8%.
On the same count and under the same terms, under `Cc1ccc(-c2noc(COc3ccccc3C(=O)NC3CCCC3)n2)cc1` stands 92%; under `O=C(Nc1cccc(-c2nc3ccccc3s2)c1)c1ccccc1[N+](=O)[O-]`, 9%; under `O=C(NC1CCN(Cc2ccccc2)CC1)c1ccc(-c2nc3cc(Cl)c(Cl)cc3[nH]2)s1`, 99%.
With `O=C(Nc1ccc(Cl)c(Cl)c1)N1CCC(NCc2cccc([N+](=O)[O-])c2)CC1.O=C(O)C(F)(F)F`, the Inhibition was found to be 12%.
Still for that read-out and setting: under `O=C(NCCCCN1CCN(c2cccc3ccccc23)CC1)c1ccc(NC(=O)c2ccc(Cl)cc2)cc1` stands 64%; under `CN1CCN(c2ccc(Nc3ncc(Cl)c(Nc4cccnc4C(N)=O)n3)cc2)CC1.Cl`, 97%; under `CCCCNCc1ccc(-c2nc(CN(C(=O)Nc3cc([N+](=O)[O-])ccc3F)C3Cc4ccccc4C3)cs2)cc1.O=C(O)C(F)(F)F`, 13%.
The compound `CCCC(C)N(Cc1ccc(C(C)(C)C)cc1)C(=O)c1ccc(OC)cc1` (stereo unspecified) registered an Inhibition of 98%.
`CO/C(=C/C=C/c1cc2cc(Cl)c(Cl)cc2[nH]1)C(=O)NC1CC(C)(C)N(C)C(C)(C)C1`: the Inhibition was found to be 85%.
`O=C(Nc1cccc(CN2CCCN(Cc3ccccc3)CC2)c1)c1ccc(-c2ccccc2)cc1.O=C(O)C(F)(F)F` returned an Inhibition of 8%.
The same measure, in the same setting: to `CCN(CC)CCN(Cc1ccc(-c2ccc(C(F)(F)F)cc2)cc1)C(=O)Cn1c(CCc2cc(F)c(F)c(F)c2)nc(=O)c2ccccc21.O=C(O)C(O)C(O)C(=O)O` belongs 70%; to `Cc1c(CNCCN2CCCCC2)c(C(=O)O)c(C)n1Cc1ccc(Cl)cc1`, 93%.
For the compound `CN(CCCNC(=S)NC12CC3CC(CC(C3)C1)C2)CCCNc1ccnc2cc(Cl)ccc12`, the Inhibition stood at 98%.
Still for that read-out and setting: to `FC(F)(F)c1ccc2[nH]c(-c3ccc(-c4ccc(CNCc5cnn(-c6ccccc6)n5)cc4)s3)nc2c1.O=C(O)C(F)(F)F` belongs 89%; to `Cc1cccc2nc(-c3ccc(-c4cccc(NC(=O)Nc5ccsc5)c4)s3)[nH]c12`, 29%; to `CC1(C)N=C(N)N=C(N)N1OCCCOc1cc(Cl)c(Cl)cc1Cl.Cl`, 95%.
For `CC(C)(CNC(=O)[C@@H]1CCCCN1)c1nc(-c2ccc(Cl)c(O)c2)c(-c2ccncc2)[nH]1.Cl`, the Inhibition came out at 96%.
`COc1ccc2nccc([C@@H](O)CN3CCC(NCc4ccc5c(c4)OCCO5)CC3)c2c1.O=C(O)C(=O)O` showed an Inhibition of 92%.
`O=C(Nc1cccc(-c2nn3ccccc3c2-c2ccnc(Nc3ccccc3)n2)c1)c1cc(F)ccc1F` showed an Inhibition of 75%.
`CN(C)c1ccc(-c2nnc(Sc3ccc(C#N)c([N+](=O)[O-])c3)n2Cc2ccco2)cc1` had an Inhibition of 79%.
On the same count and under the same terms, to `COc1ccc(-n2c(=O)c3c(n4c(SC(C)C)nnc24)-c2ccccc2CC32CCCCC2)cc1` belongs 15%.
Same read-out and setting: under `CC(C)(C)c1ccc(S(=O)(=O)Nc2ccccc2N2CCOCC2)cc1` stands 60%; under `O=C(NC1CCN(Cc2ccc(F)cc2)CC1)c1ccc(-c2cccc(C(F)(F)F)c2)s1.O=C(O)C(F)(F)F`, 11%.
In turn, `Cc1c(-c2cccc(C(C)(C)NC3CCN(Cc4ccccc4)CC3)c2)cnc(N)c1C.Cl` came in with an Inhibition of 39%.
The same measure, in the same setting: under `COc1ccccc1OCCN(CC(O)COc1cccc2[nH]c3ccccc3c12)CC(O)COc1cccc2[nH]c3ccccc3c12` (stereo unspecified) stands 96%; under `O=C(/C=C/c1ccc(Cl)c(Cl)c1)NCCCCCN1CCC(NC(=S)Nc2ccc(Cl)cc2)CC1`, 41%.
For the compound `CN1CCN(c2cc(NC(=O)Nc3cccc(Cl)c3Cl)ccc2Cl)CC1.Cl`, the Inhibition is recorded as 21%.
On the same count and under the same terms, under `O=C(Nc1ccccc1N1CCOCC1)c1ncoc1-c1ccccc1C(F)(F)F` stands 60%; under `O=C(Cn1cnc2c(nnn2Cc2ccccc2F)c1=O)Nc1ccc2c(c1)OCCO2`, 1%.
Compound `CN1CCN(CCCNCc2ccc(Nc3nccc(Nc4ccc(Oc5ccccc5)cc4)n3)cc2)CC1` displayed an Inhibition of 9%.
Compound `COc1ccc(S(=O)(=O)Nc2ccc(C(=O)NCc3ccccc3C(F)(F)F)cc2)cc1N1CCN(CC2CC2)CC1.O=C(O)C(F)(F)F` gave an Inhibition of 5%.
In turn, `O=C(O)C(F)(F)F.O=S(=O)(NC1CCCCN(Cc2ccccc2O)C1)c1ccc(C(F)(F)F)cc1` (stereo unspecified) yielded an Inhibition of 39%.
In turn, `Cl.NC(=O)c1cccc(Nc2nccc(Nc3ccc(Oc4c(Cl)cccc4Cl)c(Cl)c3)n2)c1` returned an Inhibition of 17%.
Turning to `Cc1cc(NCCCCCCN)nc(Nc2ccc(Cl)cc2)n1`, the Inhibition is listed as 26%.
In turn, `O=S(=O)(Nc1ccc(CCN2CCC(N3CCCCC3)CC2)cc1)c1ccc2ccccc2c1` gave an Inhibition of 80%.
